Test results: the supplement of paper PMC8728848
Only a selection was taken, and the strongest signals are over-represented in it overall.

What was measured:
Test in all cases: glycan array binding signal (z-score within array); higher = stronger binding
Conditions in all cases: glycan notation: IUPAC condensed, linker removed
[1] = target: Fuc(a1-2)Gal(b1-3)GalNAc(b1-3)Gal(a1-4)Gal(b1-4)Glc
Outline: (§1)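 From the Consortium for Functional Glycomics database, 3228 arrays were curated, keeping only those whose protein sequence was available. Binding is given as a within-array Z-score averaged across arrays sharing a protein sequence and across linkers. Negative Z-scores can be read as non-binding.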

[2] = target: Fuc(a1-2)Gal(b1-3)GlcNAc(b1-3)[Neu5Ac(a2-6)Gal(b1-4)GlcNAc(b1-6)]Gal(b1-4)Glc
Outline: as §1

[3] = target: Fuc(a1-2)Gal(b1-3)GlcNAc6S
Outline: as §1

[4] = target: Fuc(a1-2)Gal(b1-3)[Fuc(a1-4)]GlcNAc(b1-2)Man(a1-3)[Fuc(a1-2)Gal(b1-3)[Fuc(a1-4)]GlcNAc(b1-2)Man(a1-6)]Man(b1-4)GlcNAc(b1-4)[Fuc(a1-6)]GlcNAc(b1-4)[Fuc(a1-6)]GlcNAc
Outline: as §1

Fuc(a1-2)Gal(b1-4)GlcNAc = target: Fuc(a1-2)Gal(b1-4)GlcNAc
Outline: as §1

[5] = target: Fuc(a1-2)Gal(b1-4)GlcNAc(b1-3)Gal(b1-4)GlcNAc(b1-2)Man(a1-3)[Fuc(a1-2)Gal(b1-4)GlcNAc(b1-3)Gal(b1-4)GlcNAc(b1-2)Man(a1-6)]Man(b1-4)GlcNAc(b1-4)GlcNAc
Outline: as §1

[6] = target: Fuc(a1-2)Gal(b1-4)GlcNAc(b1-3)Gal(b1-4)GlcNAc(b1-3)Gal(b1-4)GlcNAc
Outline: as §1

[7] = target: Fuc(a1-2)Gal(b1-4)[Fuc(a1-3)]GlcNAc
Outline: as §1

[8] = target: Fuc(a1-2)Gal(b1-4)[Fuc(a1-3)]GlcNAc(b1-3)GalNAc
Outline: as §1

[9] = target: Fuc(a1-2)[Gal(a1-4)]Gal(b1-4)GlcNAc
Outline: as §1

[10] = target: Fuc(a1-2)[GalNAc(a1-3)]Gal(b1-3)GalNAc(a1-3)[Fuc(a1-2)]Gal(b1-4)GlcNAc
Outline: as §1

[11] = target: Fuc(a1-2)[GalNAc(a1-3)]Gal(b1-3)GalNAc(b1-3)Gal(a1-4)Gal(b1-4)Glc
Outline: as §1

[12] = target: Fuc(a1-2)[GalNAc(a1-3)]Gal(b1-4)GlcNAc(b1-2)Man(a1-3)[Fuc(a1-2)[GalNAc(a1-3)]Gal(b1-4)GlcNAc(b1-2)Man(a1-6)]Man(b1-4)GlcNAc(b1-4)GlcNAc
Outline: as §1

[13] = target: Fuc(a1-2)[GalNAc(a1-3)]Gal(b1-4)GlcNAc(b1-3)[Fuc(a1-2)[GalNAc(a1-3)]Gal(b1-4)GlcNAc(b1-6)]GalNAc
Outline: as §1

[14] = target: Gal(a1-3)Gal(b1-3)GlcNAc(b1-2)Man(a1-3)[Gal(a1-3)Gal(b1-3)GlcNAc(b1-2)Man(a1-6)]Man(b1-4)GlcNAc(b1-4)GlcNAc
Outline: as §1

[15] = target: Gal(a1-3)Gal(b1-4)GlcNAc(b1-2)Man
Outline: as §1

[16] = target: Gal(a1-3)Gal(b1-4)GlcNAc(b1-3)GalNAc
Outline: as §1

[17] = target: Gal(a1-3)[Gal(a1-4)]Gal(b1-4)GlcNAc
Outline: as §1

[18] = target: Gal(b1-3)GalNAc(a1-3)[Fuc(a1-2)]Gal(b1-4)Glc
Outline: as §1

[19] = target: Gal(b1-3)GalNAc(b1-3)Gal(a1-4)Gal(b1-4)Glc
Outline: as §1

Gal(b1-3)GlcNAc(b1-2)Man = target: Gal(b1-3)GlcNAc(b1-2)Man
Outline: as §1

[20] = target: Gal(b1-3)GlcNAc(b1-2)[Gal(b1-3)GlcNAc(b1-6)]Man(a1-6)[Gal(b1-3)GlcNAc(b1-2)Man(a1-3)]Man(b1-4)GlcNAc(b1-4)GlcNAc
Outline: as §1

[21] = target: Gal(b1-3)GlcNAc(b1-6)Gal(b1-4)GlcNAc
Outline: as §1

[22] = target: Gal(b1-3)[Neu5Ac(b2-6)]GalNAc
Outline: as §1

[23] = target: Gal(b1-4)GlcNAc(b1-2)Man(a1-3)Man(b1-4)GlcNAc(b1-4)GlcNAc
Outline: as §1

[24] = target: Gal(b1-4)GlcNAc(b1-2)Man(a1-3)[GlcNAc(b1-2)Man(a1-6)]Man(b1-4)GlcNAc(b1-4)GlcNAc
Outline: as §1

[25] = target: Gal(b1-4)GlcNAc(b1-2)Man(a1-6)[Man(a1-3)]Man(b1-4)GlcNAc(b1-4)GlcNAc
Outline: as §1

[26] = target: Gal(b1-4)GlcNAc(b1-2)[Gal(b1-4)GlcNAc(b1-6)]Man(a1-6)[GlcNAc(b1-4)][Gal(b1-4)GlcNAc(b1-2)Man(a1-3)]Man(b1-4)GlcNAc(b1-4)GlcNAc
Outline: as §1

[27] = target: Gal(b1-4)GlcNAc(b1-3)Gal(b1-4)Glc
Outline: as §1

[28] = target: Gal(b1-4)GlcNAc(b1-3)Gal(b1-4)GlcNAc
Outline: as §1

[29] = target: Gal(b1-4)GlcNAc(b1-3)Gal(b1-4)GlcNAc(b1-2)Man(a1-3)[Gal(b1-4)GlcNAc(b1-3)Gal(b1-4)GlcNAc(b1-2)Man(a1-6)]Man(b1-4)GlcNAc(b1-4)GlcNAc
Outline: as §1

[30] = target: Gal(b1-4)GlcNAc(b1-3)Gal(b1-4)GlcNAc(b1-2)[Gal(b1-4)GlcNAc(b1-3)Gal(b1-4)GlcNAc(b1-6)]Man(a1-6)[Gal(b1-4)GlcNAc(b1-3)Gal(b1-4)GlcNAc(b1-2)Man(a1-3)]Man(b1-4)GlcNAc(b1-4)[Fuc(a1-6)]GlcNAc
Outline: as §1

[31] = target: Gal(b1-4)GlcNAc(b1-3)Gal(b1-4)GlcNAc(b1-3)Gal(b1-4)GlcNAc(b1-3)Gal(b1-4)GlcNAc(b1-3)Gal(b1-4)GlcNAc(b1-2)Man(a1-3)[Gal(b1-4)GlcNAc(b1-3)Gal(b1-4)GlcNAc(b1-3)Gal(b1-4)GlcNAc(b1-3)Gal(b1-4)GlcNAc(b1-3)Gal(b1-4)GlcNAc(b1-2)Man(a1-6)]Man(b1-4)GlcNAc(b1-4)GlcNAc
Outline: as §1

B1: SBD-G4S3-Fc (protein)
chain: MASIPSSASVQLDSYNYDGSTFSGKIYVKNIAYSKKVTVVYADGSDNWNNNGNIIAASFSGPISGSNYEYWTFSASVKGIKEFYIKYEVSGKTYYDNNNSANYQVSTGGGGSGGGGSGGGGSEFVPRDCGCKPCICTVPEVSSVFIFPPKPKDVLTITLTPKVTCVVVDISKDDPEVQFSWFVDDVEVHTAQTQPREEQFNSTFRSVSELPIMHQDWLNGKEFKCRVNSAAFPAPIEKTISKTKGRPKAPQVYTIPPPKEQMAKDKVSLTCMITDFFPEDITVEWQWNGQPAENYKNTQPIMDTDGSYFVYSKLNVQKSNWEAGNTFTCSVLHEGLHNHHTEKSLSHSPGAA
B1 was tested, and the “glycan array binding signal (z-score)” value [1] was -0.249, the “glycan array binding signal (z-score)” value [2] was -0.478 and the “glycan array binding signal (z-score)” value [3] was -0.371. For the same binder, the “glycan array binding signal (z-score)” value [4] was 0.339, the “glycan array binding signal (z-score)” value (Fuc(a1-2)Gal(b1-4)GlcNAc) was -0.284 and the “glycan array binding signal (z-score)” value [5] was 1.23. For the same binder, the “glycan array binding signal (z-score)” value [6] was -0.034, the “glycan array binding signal (z-score)” value [7] was 0.134 and the “glycan array binding signal (z-score)” value [8] was 0.32. The “glycan array binding signal (z-score)” value [9] was -0.203, the “glycan array binding signal (z-score)” value [10] was 5.6 and the “glycan array binding signal (z-score)” value [11] was 0.07. For the same binder, the “glycan array binding signal (z-score)” value [12] was 0.007, the “glycan array binding signal (z-score)” value [13] was -0.2 and the “glycan array binding signal (z-score)” value [14] was 1.16. For the same binder, the “glycan array binding signal (z-score)” value [15] was -0.234, the “glycan array binding signal (z-score)” value [16] was 0.357 and the “glycan array binding signal (z-score)” value [17] was 1.33. The “glycan array binding signal (z-score)” value [18] was -0.267, the “glycan array binding signal (z-score)” value [19] was 0.103 and the “glycan array binding signal (z-score)” value (Gal(b1-3)GlcNAc(b1-2)Man) was -0.388. For the same binder, the “glycan array binding signal (z-score)” value [20] was -0.089, the “glycan array binding signal (z-score)” value [21] was -0.401 and the “glycan array binding signal (z-score)” value [22] was -0.146. The “glycan array binding signal (z-score)” value [23] was 0.225, the “glycan array binding signal (z-score)” value [24] was -0.37 and the “glycan array binding signal (z-score)” value [25] was 0.054. For the same binder, the “glycan array binding signal (z-score)” value [26] was 0.227, the “glycan array binding signal (z-score)” value [27] was -0.301 and the “glycan array binding signal (z-score)” value [28] was -0.054. The “glycan array binding signal (z-score)” value [29] was 8.04, the “glycan array binding signal (z-score)” value [30] was 0.249 and the “glycan array binding signal (z-score)” value [31] was 1.16.
